In the library only some 4.6% were active in any assay of this set; here they are far more common.
TRb SRC2 PPI: disrupts binding of human TR beta to SRC2 | Potency, µM (highest dose often 106 µM), for the others: top-dose activity change, negative = inhibition, hits mostly inhibitors | 280,000 tested, 0.065% active | AID 1469 | TRbeta-SRC2 peptide binding, fluorescence polarization; receptor liganded with 1 µM T3;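 also: potency is read from the fitted curve at half-maximal effect; plate controls were bound peptide for no effect and peptide without receptor for full effect; nearly all actives have a fitted effect of over 50% in size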
Target sequence (P10828 whole entry, looked up): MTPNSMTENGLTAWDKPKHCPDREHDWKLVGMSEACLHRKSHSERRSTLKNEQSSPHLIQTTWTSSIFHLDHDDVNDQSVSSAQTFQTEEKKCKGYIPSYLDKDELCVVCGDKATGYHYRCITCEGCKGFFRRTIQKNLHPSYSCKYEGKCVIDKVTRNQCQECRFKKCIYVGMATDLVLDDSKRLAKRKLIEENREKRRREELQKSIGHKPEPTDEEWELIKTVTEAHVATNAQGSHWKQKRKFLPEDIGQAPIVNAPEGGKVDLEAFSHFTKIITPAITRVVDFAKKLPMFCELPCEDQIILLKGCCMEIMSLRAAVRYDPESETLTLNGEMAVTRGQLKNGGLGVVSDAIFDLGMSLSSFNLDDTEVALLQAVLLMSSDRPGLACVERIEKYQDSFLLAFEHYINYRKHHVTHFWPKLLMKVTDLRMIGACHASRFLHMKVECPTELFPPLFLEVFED
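Compounds were added to 0.6 uM TRb ligand-binding domain and 20 nM Texas Red-labeled SRC2 peptide in Tris buffer containing 1 uM T3, incubated 5 hr at ambient temperature, then read by fluorescence polarization.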
Tau fibril ThT: tau fibrillization inhibition (ThT binding) | P10636 | recombinant tau K18 P301L, heparin-induced fibrillization, ThT fluorescence | Potency, µM (highest dose often 57.4 µM), for the others: at the highest dose activity, negative = inhibition, most hits filed as inhibitors | 270,000 tested, 2.1% active; also: potency is read from the fitted curve at half-maximal effect; nearly all actives have a fitted effect of over 55% in size
Target sequence (P10636 561-689 P618L limits assumed): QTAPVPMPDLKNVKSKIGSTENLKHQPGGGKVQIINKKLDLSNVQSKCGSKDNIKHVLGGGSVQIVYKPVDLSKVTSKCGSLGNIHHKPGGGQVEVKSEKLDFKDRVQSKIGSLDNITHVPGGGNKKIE
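In this qHTS, human K18 P301L tau is incubated with compound and heparin for 6 hr at 37 C, and Thioflavin T fluorescence then reports fibril load.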
Tau fluor cs: counter-screen for tau fibril formation inhibitors | tau K18 P301L Alexa594 fluorescence, heparin fibrillization | Potency, µM (series often up to 57.7 µM), for inactives: at the highest dose activity change, negative = decrease | 280,000 tested, 0.93% active | AID 1463; also: potency is read from the fitted curve at half-maximal effect; nearly all actives have a fitted effect of over 55% in size
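Human tau K18 P301L (15 uM unlabeled, 0.24 uM Alexa 594-labeled) in 100 mM sodium acetate pH 7 with 20 uM heparin, 6 hr at 37 C. ThT 30 uM added, 1 hr ambient; Alexa 594 FP and total fluorescence read at 555/632 nm.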
PNC assembly inh: perinucleolar compartment assembly inhibition | PC3M PTB-GFP, PNC prevalence imaging, 16 h; active compounds read low | activity change (PNC), negative = inhibition, % at 10 µM | 140,000 tested, 3.1% active | AID 2417;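 active = readout at or below -70, meaning at least 70% loss of cells showing the perinucleolar compartment, a nuclear body marking cancer cells; inconclusive = readout between -30 and a set limit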;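 also: plate controls were DMSO wells for no effect and camptothecin positive control wells for full effect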
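Compounds are pinned in duplicate onto adhered PC3M cells stably expressing GFP-tagged PTB and incubated 16 h at 37 C. Cells are then fixed, nuclei stained with Hoechst, and PNC-positive cells counted.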
TR SRC2 fluor cs: alters Texas Red total fluorescence, flagging assay interference | AID 1479 | TRb/SRC2 Texas Red total fluorescence interference | Potency, µM (series often up to 106 µM), inactives show at the highest dose fluorescence change, negative = quenching | 280,000 tested, 0.29% active; active = well fitted curve in either direction with a large enough effect; inconclusive = small, poorly fitted or top-dose-only effect; also: potency is read from the fitted curve at half-maximal effect
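Human TRβ ligand-binding domain (0.6 uM) and Texas Red SRC2 peptide (20 nM) in Tris buffer with 1 uM T3 and 5% DMSO were incubated with pinned compound for 5 hr at ambient temperature. Total fluorescence was computed as S + 2P (555/632 nm).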
Tau FP inhib: inhibitors of human tau fibril formation. 280,000 tested, 0.39% active. Potency, µM (titrated, usually from 57.7 µM), for inactives: at the top dose activity, negative = inhibition, most hits filed as inhibitors. K18 P301L tau heparin fibrillization, Alexa594 FP, 6 h. AID 1468. P10636; also: potency is read from the fitted curve at half-maximal effect; nearly all actives have a fitted effect of over 55% in size
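Human tau K18 […] P301L fragment, 15 uM unlabeled plus 0.24 uM Alexa 594-labeled tau (final), with compound and 20 uM heparin in 100 mM sodium acetate pH 7; 6 hr at 37 C, then Alexa 594 FP read.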
Starred values were filed as active, the others as inactive; ! = not confirmed by another sample; [ ] = another dose, or the depositor's remark. Unless noted, calls follow the shape of the dose curve; as a rule, active = well fitted curve in the direction sought with a large enough effect; inconclusive = small, poorly fitted or top-dose-only effect, or another doubt; inactive = no such curve, though single readings can be large; an effect the other way counts as inactive or inconclusive. Unless noted, % is scaled to controls: 0 for no effect and ±100 for the full control effect.

Results for Cc1ccc(-c2noc(CSc3nnc(C)n3-c3ccc(C)cc3)n2)cc1 ?
TRb SRC2 PPI: -25%[53 µM]; Tau fibril ThT: -16%; Tau fluor cs: -5%; TR SRC2 fluor cs: 0.11µM*[quencher]; Tau FP inhib: 5%

What do the screens show for `CCc1ccc2c(O)c3c(cc2c1C(=O)OC)C(=O)c1c(O)ccc(O)c1C3=O`?
TRb SRC2 PPI: 9%; Tau fibril ThT: 3.2µM*; Tau fluor cs: inconclusive; TR SRC2 fluor cs: 19%; Tau FP inhib: inconclusive

Results for O=C(N/N=C\c1ccc(Sc2ccccn2)o1)c1cccc(F)c1 ?
TRb SRC2 PPI: -4%; Tau fibril ThT: -2%; Tau fluor cs: -12%; PNC assembly inh: inconclusive; TR SRC2 fluor cs: 0%; Tau FP inhib: -9%

What do the screens show for `COc1cc(OC)c2c(c1)C(=O)OC2`?
TRb SRC2 PPI: 1%; Tau fibril ThT: -4%; Tau fluor cs: -6%; PNC assembly inh: 25; TR SRC2 fluor cs: -4%; Tau FP inhib: 1%

How did CCCCOP(=O)(c1ccc(N(C)C)cc1)C(O)c1ccccc1F (stereo not drawn) do in these assays?
TRb SRC2 PPI: -18%; Tau fibril ThT: -3%; Tau fluor cs: -4%; PNC assembly inh: -12; TR SRC2 fluor cs: 1%; Tau FP inhib: 6%

Results for O=C1C2CC=CCC2C(=O)N1c1ccc(N2CCN(c3ccccn3)CC2)c([N+](=O)[O-])c1 (stereo not drawn) ?
TRb SRC2 PPI: -2%; Tau fibril ThT: 14µM*; Tau fluor cs: -28%; TR SRC2 fluor cs: -1%; Tau FP inhib: 3%

What do the screens show for `CCc1cc(SC#N)cc(CC)c1NC(=O)CCl`?
TRb SRC2 PPI: -2%; Tau fibril ThT: 3.5µM*; Tau fluor cs: -27%; PNC assembly inh: -16; TR SRC2 fluor cs: 0%; Tau FP inhib: 7.1µM*

What do the screens show for `Clc1ccc(/C=N/Nc2nn[nH]n2)cc1`?
TRb SRC2 PPI: -3%; Tau fibril ThT: -1%; Tau fluor cs: -1%; PNC assembly inh: -100*; TR SRC2 fluor cs: -2%; Tau FP inhib: 0%

How did CN1CCN(S(=O)(=O)c2ccc3c4c(cccc24)C(=O)N3)CC1 do in these assays?
TRb SRC2 PPI: 9%; Tau fibril ThT: -16%; Tau fluor cs: -4%; PNC assembly inh: -91*; TR SRC2 fluor cs: -2%; Tau FP inhib: 2%

Results for Cn1c(CCCOc2ccc(Cl)cc2Cl)nnc1SCC(=O)Nc1cccc(F)c1 ?
TRb SRC2 PPI: -8%; Tau fibril ThT: -10%; Tau fluor cs: -24%; PNC assembly inh: inconclusive; TR SRC2 fluor cs: -1%; Tau FP inhib: inconclusive

Results for CCN(CC)c1ccc(NC(=O)c2cccc(OC)c2)c(C)c1 ?
TRb SRC2 PPI: 2%; Tau fibril ThT: inconclusive; Tau fluor cs: -8%; PNC assembly inh: inconclusive; TR SRC2 fluor cs: 2%; Tau FP inhib: 13%

How did Cc1ccc(C(C(=O)NC2CCCCC2)N2CCCC2)cc1 (stereo not drawn) do in these assays?
TRb SRC2 PPI: -1%; Tau fibril ThT: -5%; Tau fluor cs: -3%; PNC assembly inh: -112*; TR SRC2 fluor cs: -1%; Tau FP inhib: 1%

Results for COc1ccc(-c2nc(-c3ccccc3)c(-c3ccc(O)cc3)[nH]2)cc1 ?
TRb SRC2 PPI: 4%; Tau fibril ThT: inconclusive; Tau fluor cs: 14µM*[quencher]; TR SRC2 fluor cs: -4%; Tau FP inhib: inconclusive

How did COc1ccc(-c2csc(/C(C#N)=C\c3ccc(O)c([N+](=O)[O-])c3)n2)cc1OC do in these assays?
TRb SRC2 PPI: 1%; Tau fibril ThT: 1.3µM*; Tau fluor cs: 4.5µM*[quencher]; TR SRC2 fluor cs: -17%; Tau FP inhib: -5%

What do the screens show for `CC[n+]1ccc(/C=C/c2ccc(N(C)C)cc2)c2ccccc21`?
TRb SRC2 PPI: inconclusive; Tau fibril ThT: 1.4µM*; Tau fluor cs: 0.71µM*[fluorescent]; TR SRC2 fluor cs: 32µM*[fluorescent]; Tau FP inhib: inconclusive

How did CCC(C)[C@H](NC(=O)Nc1ccc(C(C)=O)cc1)C(=O)OC (stereo partly drawn) do in these assays?
TRb SRC2 PPI: 6%; Tau fibril ThT: -4%; Tau fluor cs: -6%; PNC assembly inh: -82*; TR SRC2 fluor cs: 0%; Tau FP inhib: -1%

Results for O=C(NCCn1cc(SCc2ccccc2)c2ccccc21)c1cccs1 ?
TRb SRC2 PPI: 1%; Tau fibril ThT: inconclusive; Tau fluor cs: 5.6µM*[quencher]; TR SRC2 fluor cs: inconclusive; Tau FP inhib: inconclusive

What do the screens show for `Cc1oc2c(O)c(O)ccc2c(=O)c1-c1cnn(-c2ccccc2)c1`?
TRb SRC2 PPI: -9%; Tau fibril ThT: -3%; Tau fluor cs: -2%; PNC assembly inh: inconclusive; TR SRC2 fluor cs: -1%; Tau FP inhib: 3%

Results for Cc1ccc(/C=C/C(=O)Nc2ccc3nc(N4CCC(C)CC4)cc(C)c3c2)cc1 ?
TRb SRC2 PPI: 7%; Tau fibril ThT: 2.5µM*; Tau fluor cs: 6.3µM*[quencher]; TR SRC2 fluor cs: -2%; Tau FP inhib: 0%

What do the screens show for `Cc1[nH]nc(N)c1N=Nc1ccc(Br)cc1`?
TRb SRC2 PPI: 3%; Tau fibril ThT: 11µM*; Tau fluor cs: inconclusive; TR SRC2 fluor cs: -1%; Tau FP inhib: 6%

How did O=C(CSc1ccccc1F)NC(=O)NCc1ccco1 do in these assays?
TRb SRC2 PPI: 4%; Tau fibril ThT: -9%; Tau fluor cs: -2%; TR SRC2 fluor cs: -6%; Tau FP inhib: 8%

What do the screens show for `Cn1c(SC/C=C/c2ccccc2)nnc1-c1ccco1`?
TRb SRC2 PPI: -6%; Tau fibril ThT: inconclusive; Tau fluor cs: -4%; PNC assembly inh: -100*; TR SRC2 fluor cs: -3%; Tau FP inhib: 3%

What do the screens show for `O=C(NCc1ccco1)c1ccccc1NS(=O)(=O)c1ccc(Cl)s1`?
TRb SRC2 PPI: -10%; Tau fibril ThT: -14%; Tau fluor cs: -11%; PNC assembly inh: 9; TR SRC2 fluor cs: -1%; Tau FP inhib: 2%

How did CCN(CC)C(=O)C1CCCc2c1[nH]c1ccc(Cl)cc21 (stereo not drawn) do in these assays?
TRb SRC2 PPI: 3%; Tau fibril ThT: -11%; Tau fluor cs: -17%; PNC assembly inh: -93*; TR SRC2 fluor cs: -4%; Tau FP inhib: 1%

What do the screens show for `O=C(CCCc1ccccc1)Nc1cccc(C(=O)O)c1`?
TRb SRC2 PPI: 5%; Tau fibril ThT: 6%; Tau fluor cs: 4%; TR SRC2 fluor cs: -2%; Tau FP inhib: 3%

Results for c1ccc(CN2CCN(C3=Nc4cccc5cccc3c45)CC2)cc1 ?
TRb SRC2 PPI: 4%; Tau fibril ThT: inconclusive; Tau fluor cs: -17%; PNC assembly inh: -10; TR SRC2 fluor cs: -2%; Tau FP inhib: -3%

Bioassay records deposited in PubChem BioAssay by National Center for Advancing Translational Sciences (NCATS).
